{"source": "the OligoGym collection"}
{"target": "ACYP1", "assay": "pooled miR-30 sensor sort-seq; sequence = guide strand", "conditions": "shRNA"}
{"sequence": "TAATATTAACACACAATAGTTC", "sensor-assay potency score (higher = more potent)": -0.41}
{"sequence": "TTGTCGATGTGTGATTTAGGAC", "sensor-assay potency score (higher = more potent)": -0.517}
{"sequence": "AAAAATTTCATAATCCACTGAT", "sensor-assay potency score (higher = more potent)": 0.598}
{"sequence": "TCCAACTTCAAGATGACTTTTT", "sensor-assay potency score (higher = more potent)": -1.37}
{"sequence": "TCGATGTGTGATTTAGGACTTC", "sensor-assay potency score (higher = more potent)": -0.511}
{"sequence": "TTCCTGCATATGACGCACCTTG", "sensor-assay potency score (higher = more potent)": -0.872}
{"sequence": "TTTTCATTGTTGAAGTTTGCTT", "sensor-assay potency score (higher = more potent)": -0.234}
{"sequence": "TTCATTGTTGAAGTTTGCTTTG", "sensor-assay potency score (higher = more potent)": -0.707}
{"sequence": "TCATTGTTGAAGTTTGCTTTGT", "sensor-assay potency score (higher = more potent)": -0.429}
{"sequence": "TGTCCTTGCACTGTGCCCCGGT", "sensor-assay potency score (higher = more potent)": 0.12}
{"sequence": "TTCATAATCCACTGATATCAGG", "sensor-assay potency score (higher = more potent)": -1.09}
{"sequence": "TTAGATTTGTGTACAGTGGTAA", "sensor-assay potency score (higher = more potent)": 0.61}
{"sequence": "TCTTGTTTCAAGCCATTCCTGC", "sensor-assay potency score (higher = more potent)": -0.475}
{"sequence": "TTTCATTGTTGAAGTTTGCTTT", "sensor-assay potency score (higher = more potent)": 0.5}
{"sequence": "TATTAACACACAATAGTTCTAT", "sensor-assay potency score (higher = more potent)": 0.336}
{"target": "ACYP2", "assay": "pooled miR-30 sensor sort-seq; sequence = guide strand", "conditions": "shRNA"}
{"sequence": "TTCATTAGAAAAGTTTGTGCGG", "sensor-assay potency score (higher = more potent)": 0.328}
{"sequence": "TTGAGTAAAATTATTTCAGTGT", "sensor-assay potency score (higher = more potent)": 0.361}
{"sequence": "TTTGCTGGTATTCTTCACCCAG", "sensor-assay potency score (higher = more potent)": -0.785}
{"sequence": "TAGTAGCACGTACAGTCGCTTA", "sensor-assay potency score (higher = more potent)": -1.19}
{"sequence": "TTTAGTAGCACGTACAGTCGCT", "sensor-assay potency score (higher = more potent)": 0.0895}
{"sequence": "TGGAATTGACTTTGTCTTCTGG", "sensor-assay potency score (higher = more potent)": -0.0277}
{"sequence": "TATTTTCCTAGCTTCATCTTCT", "sensor-assay potency score (higher = more potent)": 1.16}
{"sequence": "TTCATCTTCTGTATACATTCTG", "sensor-assay potency score (higher = more potent)": 0.635}
{"sequence": "ATCTTCTGTATACATTCTGAAG", "sensor-assay potency score (higher = more potent)": -1.49}
{"sequence": "TATTCAAGCTTAGAGATGGTTT", "sensor-assay potency score (higher = more potent)": -0.574}
{"sequence": "TTTCCTAGCTTCATCTTCTGTA", "sensor-assay potency score (higher = more potent)": 0.952}
{"sequence": "TTCTAGTATACATAGTCTTAAG", "sensor-assay potency score (higher = more potent)": -1.46}
{"sequence": "TTAGTAGCACGTACAGTCGCTT", "sensor-assay potency score (higher = more potent)": -0.537}
{"sequence": "TTCCTAGCTTCATCTTCTGTAT", "sensor-assay potency score (higher = more potent)": -0.685}
{"sequence": "TCTGTATACATTCTGAAGCAAA", "sensor-assay potency score (higher = more potent)": -1.22}
{"sequence": "TTGCTTGTTGAAAACATAGTTG", "sensor-assay potency score (higher = more potent)": -0.594}
{"sequence": "TTTTCCTAGCTTCATCTTCTGT", "sensor-assay potency score (higher = more potent)": -0.817}
{"sequence": "TTGACTTTGTCTTCTGGCCCCT", "sensor-assay potency score (higher = more potent)": 0.0313}
{"sequence": "TCATTAGAAAAGTTTGTGCGGT", "sensor-assay potency score (higher = more potent)": -0.214}
{"sequence": "TAGTCTTAAGAACATACAGTAT", "sensor-assay potency score (higher = more potent)": -1.07}
{"sequence": "TATTCTAGTATACATAGTCTTA", "sensor-assay potency score (higher = more potent)": -0.674}
{"sequence": "TACTCTGCTACTATTATTCTAG", "sensor-assay potency score (higher = more potent)": -0.38}
{"sequence": "TTTTCATTAGAAAAGTTTGTGC", "sensor-assay potency score (higher = more potent)": -0.116}
{"sequence": "TTGCTGGTATTCTTCACCCAGC", "sensor-assay potency score (higher = more potent)": -1.24}
